Laboratory results published in the supplement of paper PMC6992640.
± gives the standard deviation of the averaged measurements.

Columns and labels:
Experiment in all cases: cell viability (% of vehicle); higher = less cytotoxic
Details in all cases: 10 µM; 72 h
[1] = tested on: HCI01 (cells of a triple-negative basal-like breast cancer xenograft)
[2] = tested on: HCI03 (cells of an ER-positive luminal breast cancer xenograft)
[3] = tested on: HCI09 (cells of a triple-negative luminal androgen receptor type breast cancer xenograft)
[4] = tested on: HCI11 (cells of an ER-positive luminal breast cancer xenograft)
[5] = tested on: HCI13 (cells of an ER-positive luminal breast cancer xenograft)
[6] = tested on: HCI16 (cells of a triple-negative basal-like breast cancer xenograft)
[7] = tested on: UCD52 (cells of a triple-negative basal-like breast cancer xenograft)
[8] = tested on: WHIM2 (cells of a triple-negative basal-like breast cancer xenograft)
[9] = tested on: WHIM30 (cells of a triple-negative basal-like breast cancer xenograft)
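Also: PDX cells carrying CMV promoter-driven luciferase, viability read as total photon flux per second by IVIS imaging following D-luciferin, vehicle control 0.1% DMSO.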

Row | SMILES | cell viability [1] | cell viability [2] | cell viability [3] | cell viability [4] | cell viability [5] | cell viability [6] | cell viability [7] | cell viability [8] | cell viability [9]
1 | O=c1ccc2ccc(OCCCCN3CCN(c4cccc5sccc45)CC3)cc2[nH]1 [Brexpiprazole] | 136 ± 21 | 106 | 85.7 ± 10 | 102 | 123 ± 5.6 | 162 | 78.3 ± 6.2 | 115 ± 9.1 | 112 ± 8.2
2 | CC(=O)C1CCC2C3CCC4=CC(=O)CCC4(C)C3CCC12C (stereo not given) [Progesterone] | 160 ± 12 | 108 | 77.8 ± 41 | 90.6 | 154 ± 6.9 | 113 | 88.9 ± 3.9 | 148 ± 41 | 123 ± 16
3 | CC(NC(=O)C(O)C(C)C)C(=O)NC1C(=O)N(C)CCc2ccccc21 (stereo not given) | 144 ± 28 | 106 | 71.2 ± 7.3 | 119 | 102 ± 21 | 180 | 81 ± 20 | 69.98 ± 0.17 | 184 ± 11
4 | CC1OC(n2cc(F)c(=O)[nH]c2=O)C(O)C1O (stereo not given) [Doxifluridine] | 67.1 ± 35 | 152 | 89.8 ± 12 | 110 | 104 ± 7.4 | 148 | 93 ± 19 | 102 ± 19 | 175.4 ± 0.91
5 | CCN(CC)CCNC(=O)c1cc(Cl)c(N)cc1OC [Metoclopramide] | 112 ± 6.5 | 107 | 90.8 ± 17 | 94.6 | 121 ± 10 | 72.6 | 98.01 ± 0.093 | 88.4 ± 2.2 | 113 ± 27
6 | CCN(CC)CCOCCOC(=O)C(CC)(CC)c1ccccc1.O=C(O)CC(O)(CC(=O)O)C(=O)O [Oxeladin Citrate] | 111.1 ± 1.1 | 92.7 | 143 ± 73 | 99.4 | 98.7 ± 22 | 122 | 84.9 ± 4.5 | 82.4 ± 24 | 119 ± 21
7 | CO[C@H]1O[C@@H]2O[C@@]3(C)CC[C@H]4[C@H](C)CC[C@@H]([C@H]1C)[C@@]24OO3 [Artemether (SM-224)] | 102 ± 17 | 111 | 79.3 ± 25 | 74.7 | 84.1 ± 3.5 | 123 | 77 ± 4.6 | 117 ± 3.2 | 99.8 ± 3.1
8 | COC(=O)C(Cc1ccccc1)NC(=O)C(N)CC(=O)O (stereo not given) [Aspartame] | 120 ± 6.8 | 152 | 104 ± 3.9 | 119 | 161 ± 4.4 | 117 | 100 ± 21 | 131 ± 23 | 128 ± 6.7
9 | CC(c1cc2ccccc2s1)N(O)C(N)=O (stereo not given) [Zileuton] | 101 ± 13 | 136 | 105 ± 10 | 101 | 134 ± 24 | 128 | 112 ± 4 | 112 ± 21 | 134 ± 13
10 | CC(CCC(=O)O)C1CCC2C3CCC4CC(O)CCC4(C)C3CC(O)C12C (stereo not given) [Deoxycholic acid] | 119 ± 25 | 143 | 107 ± 23 | 103 | 107.1 ± 0.2 | 87.1 | 112 ± 3.8 | 104 ± 19 | 91.5 ± 0.73
11 | O=c1ccn(C2OC(CO)C(O)C2O)c(=O)[nH]1 (stereo not given) [Uridine] | 106 ± 10 | 115 | 100.8 ± 0.17 | 100 | 103 ± 21 | 104 | 85.6 ± 2.8 | 89.7 ± 4.7 | 131 ± 9.8
12 | CC(=O)N1CCN(c2ccc(OCC3COC(Cn4ccnc4)(c4ccc(Cl)cc4Cl)O3)cc2)CC1 (stereo not given) [Ketoconazole] | 188 ± 14 | 143 | 36.4 ± 2.8 | 102 | 76 ± 1.8 | 122 | 55.8 ± 5.3 | 172 ± 25 | 122 ± 10
13 | CS(=O)(=O)c1ccc(C(O)C(CF)NC(=O)C(Cl)Cl)cc1 (stereo not given) [Florfenicol] | 118 ± 25 | 118 | 89.5 ± 2.1 | 101 | 114 ± 8.4 | 116 | 102 ± 2.6 | 87.4 ± 18 | 99.1 ± 6.9
14 | CC(C)OC(=O)C(C(=O)OC(C)C)=C1SC=CS1 [Malotilate] | 108 ± 12 | 84.3 | 90.2 ± 13 | 90.9 | 89.8 ± 3.1 | 75.5 | 89.5 ± 2.4 | 75.6 ± 17 | 97.9 ± 4
15 | CCCCC(C)(O)C/C=C/[C@H]1[C@H](O)CC(=O)[C@@H]1CCCCCCC(=O)OC (mixture of isomers) [Misoprostol] | 95 ± 25 | 120 | 107 ± 12 | 101 | 123 ± 9.4 | 112 | 96.6 ± 8.3 | 93.1 ± 9.9 | 107 ± 4.6
16 | C.CCN1CC(CCN2CCOCC2)C(c2ccccc2)(c2ccccc2)C1=O.O (stereo not given) [Doxapram HCl] | 102.9 ± 0.49 | 198 | 81.9 ± 14 | 101 | 91.2 ± 1.9 | 105 | 73.6 ± 5.6 | 82.8 ± 4.2 | 117 ± 11
17 | O=C(O)c1ccccc1 [Benzoic Acid] | 143 ± 20 | 95.6 | 109 ± 25 | 104 | 70.3 ± 10 | 124 | 110 ± 8 | 127 ± 7.8 | 111 ± 15
18 | CC(Cn1cnc2c(N)ncnc21)OCP(=O)(O)O (stereo not given) [Tenofovir] | 89.1 ± 9.4 | 123 | 103 ± 15 | 106 | 112 ± 11 | 116 | 90.6 ± 6.9 | 99.3 ± 14 | 121.3 ± 1.2
19 | Cn1c(=O)c2c(ncn2CC2OCCO2)n(C)c1=O [Doxofylline] | 110 ± 27 | 117 | 95.6 ± 12 | 100 | 82.8 ± 4.8 | 105 | 96.4 ± 3.6 | 102 ± 11 | 100 ± 9
20 | N#CC1CCCN1C(=O)CNC12CC3CC(CC(O)(C3)C1)C2 (stereo not given) [Vildagliptin (LAF-237)] | 118.9 ± 0.29 | 125 | 88.7 ± 16 | 126 | 96.1 ± 17 | 114 | 121 ± 12 | 112 ± 1.5 | 141 ± 20
